Measurements from PubChem BioAssay (NCATS).
Records with an inconclusive call do not appear. Activity calls are given as the source filed them. Calls follow the shape of the dose curve; as a rule, active = well fitted curve in the direction sought with a large enough effect; inconclusive = small, poorly fitted or top-dose-only effect, or another doubt; inactive = no such curve, though single readings can be large; an effect the other way counts as inactive or inconclusive.

What was measured:
[1] = target: Glutathione peroxidase 1 (Homo sapiens) (UniProt P07203); test: Primary qHTS Assay for Inhibitors of Recombinant Selenoprotein Glutathione Peroxidase 1 (GPX1) (AID 1845191); also: nearly all actives have a fitted effect of over 65% in size; as to activity, negative = inhibition: % is scaled to controls: 0 for no effect and ±100 for the full control effect
Chain of Glutathione peroxidase 1 (Homo sapiens) (P07203 whole entry, looked up): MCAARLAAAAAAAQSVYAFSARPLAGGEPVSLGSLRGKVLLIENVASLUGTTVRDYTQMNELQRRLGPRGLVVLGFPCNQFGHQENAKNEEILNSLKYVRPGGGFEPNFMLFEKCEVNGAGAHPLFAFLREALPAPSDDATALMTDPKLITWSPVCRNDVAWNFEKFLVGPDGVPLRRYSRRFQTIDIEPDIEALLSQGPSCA
How it was run: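 GR-coupled assay: compounds preincubated 30 min at room temperature with GPX1, then reaction started with CHP; final 10 nM GPX1, 1 mM GSH, 0.5 mM CHP, 0.5 mM NADPH, 100 nM GR, 0.01% BSA, pH 7.5 Tris buffer. NADPH fluorescence (340/450 nm) read at 0 and 15 min.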

[2] = target: Phospholipid hydroperoxide glutathione peroxidase GPX4 (Homo sapiens) (UniProt P36969); test: Primary qHTS Assay for Inhibitors of Recombinant Selenoprotein Glutathione Peroxidase 4 (GPX4) (AID 1845192); also: nearly all actives have a fitted effect of over 65% in size; as to activity change, negative = inhibition: series mostly up to about 50 µM; % is scaled to controls: 0 for no effect and ±100 for the full control effect
Chain of Phospholipid hydroperoxide glutathione peroxidase GPX4 (Homo sapiens) (P36969 whole entry, looked up): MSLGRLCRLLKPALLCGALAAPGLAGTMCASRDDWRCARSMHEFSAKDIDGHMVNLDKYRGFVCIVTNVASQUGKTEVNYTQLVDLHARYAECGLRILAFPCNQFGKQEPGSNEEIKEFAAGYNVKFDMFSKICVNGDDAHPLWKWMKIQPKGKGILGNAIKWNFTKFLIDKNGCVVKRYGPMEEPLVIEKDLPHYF
How it was run: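 GR-coupled assay: recombinant GPX4 preincubated 30 min with compound at room temperature; final 200 nM GPX4, 1 mM GSH, 0.5 mM cumene hydroperoxide, 0.5 mM NADPH, 100 nM GR, 0.01% BSA, pH 7.5 Tris. NADPH fluorescence (340/450 nm) read at 0 and 15 min.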

[3] = target: Luciferin 4-monooxygenase (Photinus pyralis) (UniProt P08659); test: Primary firefly luciferase (FLuc) qHTS assay for identification of artifact compounds. (AID 1845220); also: nearly all actives have a fitted effect of over 60% in size; also: potency is read from the fitted curve at half-maximal effect;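 as to activity change, negative = inhibition: series mostly up to about 54 µM; plate controls were DMSO vehicle for no effect and no enzyme for full effect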
How it was run: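 D-luciferin and ATP (10 uM each, final) in Tris acetate buffer pH 7.6 were incubated with compounds for 15 min at room temperature. The reaction was started with 10 nM Photinus pyralis luciferase and luminescence read after 5 min. Percent inhibition was fitted to a 4-parameter Hill equation.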

[4] = Primary fluorescence-based thiol-reactive (MSTI) qHTS assay for identification of artifact compounds. (AID 1845221); also: nearly all actives have a fitted effect of over 65% in size; also: potency is read from the fitted curve at half-maximal effect;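 as to activity change, negative = thiol reactive: series mostly up to about 54 µM; thiol-reactive compounds lower the probe fluorescence signal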
How it was run: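 Curve-fitted percent inhibition (4-parameter Hill) derived from fluorescence, Ex 525/Em 598 nm, scaled with Acetyl-MSTI and MSTI; 1 h incubation at room temperature.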

[5] = system: Nanoluciferase (engineered Oplophorus gracilirostris luciferase); test: Primary Nanoluciferase (NLuc) qHTS assay for identification of artifact compounds. (AID 1845222);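 also: series mostly up to about 54 µM; 0% = DMSO and -100% = no enzyme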
How it was run: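 Diluted conditioned medium from NLuc-expressing S16 cells treated with compounds for 15 min at room temperature, then Nano-Glo substrate added; luminescence read after 5 min. Percent inhibition versus no-enzyme and DMSO controls fitted to 4-parameter Hill equation.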

[6] = Primary redox qHTS assay for identification of artifact compounds. (AID 1845223);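 also: 0% = DMSO and 100% = reference compound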
How it was run: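 Amplex Red (25 uM) and HRP (250 mU/mL) in HBSS, with compounds for 15 min, then 250 uM DTT for 30 min, room temperature, dark. Fluorescence 525/598 nm read; normalized to DMSO and 10 uM DA3003; Hill fit.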

C=C(C)C(=O)OC1C(OC(C)=O)/C(C=O)=C\CC/C(CO)=C/C2OC(=O)C(=C)C21 (centres undefined)
inactive: Potency [1] | Potency [2] | Potency [3] | Potency [4] | Potency [5] | Potency [6]

COC(=O)C1(C)CCC2(C(=O)O)CCC3(C)C(=CCC4C5(C)CC(O)C(OC6OCC(O)C(O)C6O)C(C)(CO)C5CCC43C)C2C1 (centres undefined)
inactive: Potency [1] | Potency [2] | Potency [3] | Potency [4] | Potency [5] | Potency [6]

C[C@H](N)C(=O)N[C@@H](Cc1ccc(O)cc1)C(=O)N1CCC[C@H]1C(=O)NCC(=O)N[C@@H](CCCCN)C(=O)N[C@@H](Cc1ccccc1)C(N)=O
inactive: activity, negative = inhibition [1] 0.372% [at 9.52 µM] | activity change, negative = inhibition [2] -6.9% [at 9.73 µM] | activity change, negative = inhibition [3] 3.15% [at 11.6 µM] | activity change, negative = thiol reactive [4] -3.19% [at 11.5 µM] | activity, negative = inhibition [5] 4.39% [at 11.6 µM] | redox activity (% of DA3003) [6] -3.11% [at 11.5 µM]

CC1CC[C@]2(C(=O)O)CC[C@]3(C(=O)O)C(=CCC4[C@@]5(C)CC[C@H](O[C@@H]6O[C@H](CO)[C@@H](O)[C@H](O)[C@H]6O)C(C)(C)C5CC[C@]43C)C2C1C (some centres undefined)
inactive: Potency [1] | Potency [2] | Potency [3] | Potency [4] | Potency [5] | Potency [6]

C[C@H](O)[C@H](O)/C=C/c1cccc(O)c1CO
inactive: Potency [1] | Potency [2] | Potency [3] | Potency [4] | Potency [5] | Potency [6]

CC/C=C\CCO[C@@H]1O[C@H](CO)[C@@H](O)[C@H](O)[C@H]1O
inactive: Potency [1] | Potency [2] | Potency [3] | Potency [5] | Potency [6]
active: Potency [4] 5.97 µM

FC(F)(F)c1ccc(Nc2nc(-c3c(C(F)(F)F)nc4ccccn34)cs2)cc1
inactive: Potency [1] | Potency [2] | Potency [3] | Potency [4] | Potency [5] | Potency [6]

C[C@@H]1C(=O)O[C@H]2C[C@]34[C@H]5C[C@@H](C(C)(C)C)[C@]36[C@@H](OC(=O)[C@H]6O)O[C@]4(C(=O)O5)[C@]21O
inactive: Potency [1] | Potency [2] | Potency [3] | Potency [4] | Potency [5] | Potency [6]

Cc1cc(C(=O)N2Cc3cnn(C)c3Nc3ccccc32)ccc1CNC(=O)N1CCC[C@H]1C(=S)N1CCCN(C)CC1
inactive: Potency [1] | Potency [2] | Potency [3] | Potency [4] | Potency [5] | Potency [6]

CNS(=O)(=O)c1ccccc1Nc1nc(Nc2ccc(N3CCN(C)CC3)cc2OC)ncc1Cl
inactive: Potency [1] | Potency [2] | Potency [3] | Potency [5] | Potency [6]
active: Potency [4] 2.38 µM

CNC12CC3C[C@@](C)(C1)C[C@](C)(C3)C2
inactive: Potency [1] | Potency [2] | Potency [3] | Potency [4] | Potency [5] | Potency [6]

CC(C)=CCC[C@](C)(O[C@@H]1O[C@H](CO)[C@@H](O)[C@H](O)[C@H]1O)[C@H]1CC[C@]2(C)[C@@H]1[C@H](O)CC1[C@@]3(C)CC[C@H](O)C(C)(C)C3[C@@H](O[C@@H]3O[C@H](CO)[C@@H](O)[C@H](O)[C@H]3O)C[C@]12C (some centres undefined)
inactive: Potency [1] | Potency [2] | Potency [3] | Potency [4] | Potency [5] | Potency [6]

CC1=C2C3OC(=O)C(C)C3(O)CCC2(C)CCC1O (centres undefined)
active: Potency [4] 11.9 µM
inactive: Potency [1] | Potency [2] | Potency [3] | Potency [5] | Potency [6]

CCC[C@@H]1O[C@@H]2C[C@H]3[C@@H]4CCC5=CC(=O)C=C[C@]5(C)[C@H]4[C@@H](O)C[C@]3(C)[C@]2(C(=O)CO)O1
inactive: Potency [1] | Potency [2] | Potency [3] | Potency [4] | Potency [5] | Potency [6]

C[C@@H]1O[C@@H](O[C@H]2[C@@H](OC(=O)[C@]34CCC(C)(C)CC3C3=CCC5[C@@]6(C)C[C@H](O)[C@H](O[C@@H]7O[C@H](C(=O)O)[C@@H](O)[C@H](O)[C@H]7O)[C@@](C)(C(=O)O)C6CC[C@@]5(C)[C@]3(C)CC4)OC[C@H](O)[C@@H]2O)[C@H](O)[C@H](O)[C@H]1O[C@@H]1OC[C@@H](O)[C@H](O)[C@H]1O (some centres undefined)
inactive: Potency [1] | Potency [2] | activity change, negative = inhibition [3] -6.45% [at 11.6 µM] | activity change, negative = thiol reactive [4] 118% [at 11.5 µM] | activity, negative = inhibition [5] 0.813% [at 11.6 µM] | redox activity (% of DA3003) [6] 13% [at 11.5 µM]

CC1(C)CC[C@]2(CO[C@@H]3O[C@H](CO)[C@@H](O)[C@H](O)[C@H]3O)[C@@H](O)C[C@]3(C)C(=CCC4[C@@]5(C)CC[C@H](O[C@@H]6O[C@H](CO[C@@H]7O[C@H](CO[C@@H]8OC[C@@H](O)[C@H](O)[C@H]8O)[C@@H](O)[C@H](O)[C@H]7O)[C@@H](O)[C@H](O)[C@H]6O)C(C)(C)C5CC[C@]43C)[C@@H]2C1 (some centres undefined)
inactive: Potency [1] | Potency [2] | activity change, negative = inhibition [3] -4.11% [at 11.6 µM] | activity change, negative = thiol reactive [4] 75.4% [at 11.5 µM] | activity, negative = inhibition [5] 0.495% [at 11.6 µM] | redox activity (% of DA3003) [6] 13.8% [at 11.5 µM]

COc1ccc(C(=O)Nc2ncc(-c3ccc(C(=O)O)cc3)s2)cc1
active: Potency [3] 2.69 µM
inactive: Potency [1] | Potency [2] | Potency [4] | Potency [5] | Potency [6]

O=C(OC[C@H]1O[C@H](O[C@]2(CO)O[C@H](CO)[C@@H](O)[C@@H]2O)[C@H](O)[C@@H](O)[C@@H]1O)c1ccccc1
inactive: Potency [1] | Potency [2] | Potency [3] | Potency [4] | Potency [5] | Potency [6]

COc1ccc(N(C)c2nc(C)nc3ccccc23)cc1
inactive: Potency [1] | Potency [2] | Potency [3] | Potency [4] | Potency [5] | Potency [6]
